Activity calls are given as the source filed them. The calls were made as follows: active = hit-call score of the fitted dose curve at least 0.9, where 1 is the maximum; inactive = score below 0.9.
These molecules were tested against Transcription factor Sp1 (Homo sapiens) (UniProt P08047) (assay: ATG_Sp1_CIS: Attagene CIS-FACTORIAL HepG2 Assay for human Specificity Protein 1 (Sp1) (AID 2282961)). Details: HepG2 Sp1 cis-reporter transcription, actives raise or lower the signal.
Chain of Transcription factor Sp1 (Homo sapiens) (P08047 whole entry, looked up): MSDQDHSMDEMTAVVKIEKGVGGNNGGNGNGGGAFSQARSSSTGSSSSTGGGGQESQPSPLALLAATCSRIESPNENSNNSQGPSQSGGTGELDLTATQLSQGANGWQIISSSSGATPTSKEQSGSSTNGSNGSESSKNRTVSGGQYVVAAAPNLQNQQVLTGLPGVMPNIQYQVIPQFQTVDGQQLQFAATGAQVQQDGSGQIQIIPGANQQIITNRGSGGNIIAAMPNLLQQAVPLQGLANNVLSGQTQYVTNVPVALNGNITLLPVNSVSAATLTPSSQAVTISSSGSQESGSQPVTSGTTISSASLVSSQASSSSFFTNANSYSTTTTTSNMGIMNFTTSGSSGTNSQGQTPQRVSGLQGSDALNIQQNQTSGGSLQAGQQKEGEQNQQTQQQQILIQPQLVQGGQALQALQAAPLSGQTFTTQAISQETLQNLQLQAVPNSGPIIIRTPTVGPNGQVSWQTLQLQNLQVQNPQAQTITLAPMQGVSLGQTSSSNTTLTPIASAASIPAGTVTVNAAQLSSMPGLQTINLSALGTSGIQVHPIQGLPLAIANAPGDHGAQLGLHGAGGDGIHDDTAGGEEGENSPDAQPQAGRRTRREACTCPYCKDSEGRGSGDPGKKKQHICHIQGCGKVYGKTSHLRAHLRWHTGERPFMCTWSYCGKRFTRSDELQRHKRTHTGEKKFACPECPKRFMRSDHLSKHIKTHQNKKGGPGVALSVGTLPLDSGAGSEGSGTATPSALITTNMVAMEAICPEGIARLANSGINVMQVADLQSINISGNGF
Method: ATG_CIS is a cell-based, multiplexed-readout assay that uses HepG2, a human liver cell line, with measurements taken at 24 hours after chemical dosing in a 24-well plate.ATG_Sp1_CIS is one of 52 assay component(s) measured or calculated from the ATG_CIS assay. It is designed to make measurements of mRNA induction, a form of inducible reporter, as detected with fluorescence intensity signals by Reverse transcription polymerase chain reaction (RT-PCR) and Capillary electrophoresis technology.Data from the assay component ATG_Sp1_CIS was analyzed into 1 assay endpoint. This assay endpoint, ATG_Sp1_CIS, was analyzed with bidirectional fitting relative to DMSO as the negative control and baseline of activity. Using a type of inducible reporter, measures of mRNA for gain or loss-of-signal activity can be used to understand the reporter gene at the transcription factor-level as they relate to the gene SP1. Furthermore, this assay endpoint can be referred to as a primary readout, because this assay has produced multiple assay endpoints where this one serves a reporter gene function. To generalize the intended target to other relatable targets, this assay endpoint is annotated to the dna binding intended target family, where the subfamily is zinc finger.
Human liver HepG2 cells are transiently transfected with multiple reporter transcription units (MRTUs) in 6-well plates using FuGene 6 reagent (Roche; 3 ml FuGene/1 mg DNA). The MRTU constructs are regulated by a cis-regulating element (promoter). […] A major difference between the CIS and TRANS system is that in CIS activities of endogenous TFs are measured, whereas the TRANS assay evaluates changes in activities of exogenous, chimeric NR-Gal4 proteins. […] At the end of 24 hour incubation, total RNA was isolated using TriZol reagent (Invitrogen). The isolated RNA is then reverse-transcribed using oligo(dT) primer and Mo-MLV reverse transcriptase (Invitrogen) with DNAse I (Ambion) treatment for 30 min. The one-tenth of the produced cDNA was amplified by PCR using Taq DNA polymerase (Invitrogen) and two reporter sequence-specific primers. The PCR products were fluorescently labeled by primer extension with 6-arboxyfluorescein (6-FAM) 5'-labeled reporter sequence-specific primer (2 min at 95 C, 20 s at 68 C and 10 min at 72 C) and these products were digested with 5U of HpaI (New England Biolabs) for 2h at 37 C. The fragments were purified using Qiaquick PCR columns (Qiagen), analyzed on an ABI 3130xL genetic analyzer (Applied Biosystems) with peak positions identified by using a set of X-rhodamine (ROX)-labeled MapMarker1000 molecular weight standards (BioVentures). The raw capillary electrophoresis data was processed using Attagraph software (Attagene).
For CC(C)CCCC(C)CC=O (stereo not given), the outcome was “inactive”.
With Cc1cccc(C(=O)O)c1 the outcome was “inactive”.
With Cc1cc(O)c(Cl)c(C)c1Cl the outcome was “inactive”.
For CC=CCO, the outcome was “inactive”.
With NC(=O)C1CO1 (stereo not given) the outcome was “inactive”.
With [Cl][Bi]([Cl])([c]1ccccc1)([c]1ccccc1)[c]1ccccc1 the outcome was “inactive”.
With Nc1ncn([C@@H]2O[C@H](CO)[C@@H](O)[C@H]2O)c(=O)n1 the outcome was “inactive”.
For O=C(/C=C/C=C/c1ccc2c(c1)OCO2)N1CCCCC1, the outcome was “inactive”.
Nc1ccc(N)c(Cl)c1 was tested, and the outcome was “inactive”.
For Cc1ccc(C2OC[C@@H]3OC(c4ccc(C)cc4)O[C@H]([C@H](O)CO)[C@@H]3O2)cc1 (stereo not given in full), the outcome was “inactive”.
For CCCCCCCC/C=C\CCCCCCCC(=O)OCCO, the outcome was “inactive”.
In the case of [Cl][Nd]([Cl])[Cl], the outcome is reported as “inactive”.
For CCCOC(=O)CCCCC(=O)OCCC, the outcome was “inactive”.
In the case of C=C[Si](OC(C)=O)(OC(C)=O)OC(C)=O, the outcome is reported as “inactive”.
In the case of C=CC(=O)NC(C)(C)CS(=O)(=O)O, the outcome is reported as “inactive”.
In the case of O=C1CCCCCCCCCCCCCCCO1, the outcome is reported as “inactive”.
C[Si](C)O[Si](C)(C)O[Si](C)(C)O[Si](C)C was tested, and the outcome was “inactive”.
For CC(=O)OCC(=O)[C@@]12N=C(C)O[C@@H]1C[C@H]1[C@@H]3CCC4=CC(=O)C=C[C@]4(C)[C@H]3[C@@H](O)C[C@@]12C, the outcome was “inactive”.
In the case of C(=CC=Nc1ccccc1)C=CNc1ccccc1, the outcome is reported as “inactive”.
With CCOC(=O)N1CCC(=C2c3ccc(Cl)cc3CCc3cccnc32)CC1 the outcome was “inactive”.
For CCCCCCCOC(=O)CCC, the outcome was “inactive”.
For Nc1ccc2cc3ccccc3cc2c1, the outcome was “inactive”.
For O=C(C(Cl)Cl)N1CCOC12CCCCC2, the outcome was “inactive”.
For CCCOCCOCCOCCO, the outcome was “inactive”.
CCCCCCCCc1ccc(Nc2ccc(CCCCCCCC)cc2)cc1 was tested, and the outcome was “inactive”.
In the case of COc1c2ccoc2cc2oc(=O)ccc12, the outcome is reported as “inactive”.
For CCCCCCCCCCCSCC(=O)O, the AC50 was 151 µM (active).
O=C(c1ccccc1)C1CCC1 was tested, and the outcome was “inactive”.
Cc1ccc2oc(=O)ccc2c1 was tested, and the outcome was “inactive”.
For Cc1cccc(N(C)C(=S)Oc2ccc3ccccc3c2)c1, the outcome was “inactive”.
For CC1(C)S[C@@H]2[C@H](NC(=O)COc3ccccc3)C(=O)N2[C@H]1C(=O)O, the outcome was “inactive”.
CC[C@H]1OC(=O)[C@H](C)[C@@H](O[C@H]2C[C@@](C)(OC)[C@@H](O)[C@H](C)O2)[C@H](C)[C@@H](O[C@@H]2O[C@H](C)C[C@H](N(C)C)[C@H]2O)[C@](C)(O)C[C@@H](C)C(=NOCOCCOC)[C@H](C)[C@@H](O)[C@]1(C)O was tested, and the outcome was “inactive”.
In the case of COCCOCCOCCOCCOC, the outcome is reported as “inactive”.
CCCCCCC1(C)CCC(=O)O1 (stereo not given) was tested, and the outcome was “inactive”.
In the case of Cc1ccc(C(C)c2ccc(C)c(C)c2)cc1C, the AC50 is reported as 100 µM (active).
CC(=O)Oc1ccc(C)cc1 was tested, and the outcome was “inactive”.
C=CC(=O)OCCOC1C2CCC1C1CC=CC12 (stereo not given) was tested, and the outcome was “inactive”.
With O=c1cc(-c2ccccc2)oc2ccccc12 the outcome was “inactive”.
With CCCCC(CC)COC(=O)c1ccccc1O (stereo not given) the outcome was “inactive”.
With CCOC(=O)Cc1cccc2ccccc12 the outcome was “inactive”.
